Consider 1 sequence from article PMC7862700, “An all-to-all approach to the identification of sequence-specific readers for epigenetic DNA modifications on cytosine”.

Experiment in all cases: DAPPL (digital affinity profiling via proximity ligation, sequencing); 10 mM Tris-HCl pH 7.5, 50 mM NaCl, 1 mM DTT, 4% glycerol, room temperature, 30 min; GST-TFs on glutathione beads, 16-mer random dsDNA library, 0.1% formaldehyde crosslink after washing; high values mean tight binding
In experiment [1] the target is T1, FLI1 (Homo sapiens, UniProt Q01543 1-452).
T1 sequence: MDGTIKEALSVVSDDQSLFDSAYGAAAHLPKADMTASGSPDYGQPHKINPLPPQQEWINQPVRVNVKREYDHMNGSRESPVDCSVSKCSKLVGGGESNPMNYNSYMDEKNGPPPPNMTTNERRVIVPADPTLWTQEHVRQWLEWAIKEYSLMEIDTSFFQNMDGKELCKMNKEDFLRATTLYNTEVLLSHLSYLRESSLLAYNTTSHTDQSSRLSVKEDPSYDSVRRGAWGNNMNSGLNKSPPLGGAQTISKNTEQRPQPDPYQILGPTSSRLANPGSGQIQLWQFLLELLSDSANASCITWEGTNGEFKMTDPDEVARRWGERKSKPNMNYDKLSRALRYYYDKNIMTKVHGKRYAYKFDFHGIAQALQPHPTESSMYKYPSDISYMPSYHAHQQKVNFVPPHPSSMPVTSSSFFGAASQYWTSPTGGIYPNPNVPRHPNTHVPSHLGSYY
Particulars: protein: recombinant; tags: N-terminal GST; dsDNA, one strand shown. An outline of the steps: (§1)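 In yeast, human transcription factors were expressed with a GST fusion, then pulled down on glutathione beads and given DNA barcodes. Pooled with a tag-only sample, they were exposed to 200 nmole of a 16-mer random double-stranded DNA library (Tris/NaCl/DTT/glycerol buffer, room temperature, 30 min), washed, crosslinked with 0.1% formaldehyde, proximity-ligated using BsaI/T4 ligase for 1 h at 37 °C, PCR-amplified and read on an Illumina NextSeq500. Each hexamer's frequency of reads for a factor, divided by the matching frequency for the tag-only sample, gives the binding signal.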

The target of experiment [2] is T2, ELK1 (Homo sapiens, UniProt P19419 1-428).
T2 sequence: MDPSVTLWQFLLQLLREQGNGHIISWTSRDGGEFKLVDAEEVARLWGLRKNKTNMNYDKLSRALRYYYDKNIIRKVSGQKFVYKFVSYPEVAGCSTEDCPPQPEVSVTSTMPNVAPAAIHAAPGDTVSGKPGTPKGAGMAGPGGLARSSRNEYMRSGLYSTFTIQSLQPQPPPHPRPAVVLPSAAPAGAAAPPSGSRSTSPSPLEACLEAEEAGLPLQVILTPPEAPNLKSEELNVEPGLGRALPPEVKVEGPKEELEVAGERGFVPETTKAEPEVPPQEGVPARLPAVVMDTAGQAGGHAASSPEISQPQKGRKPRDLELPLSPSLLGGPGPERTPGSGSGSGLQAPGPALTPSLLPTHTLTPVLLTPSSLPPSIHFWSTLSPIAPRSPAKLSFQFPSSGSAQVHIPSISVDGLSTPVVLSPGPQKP
Conditions: protein: recombinant; tags: N-terminal GST; dsDNA, one strand shown. An outline of the steps:
as §1

In experiment [3] the target is T3, GABPA (Homo sapiens, UniProt Q06546 1-454).
T3 sequence: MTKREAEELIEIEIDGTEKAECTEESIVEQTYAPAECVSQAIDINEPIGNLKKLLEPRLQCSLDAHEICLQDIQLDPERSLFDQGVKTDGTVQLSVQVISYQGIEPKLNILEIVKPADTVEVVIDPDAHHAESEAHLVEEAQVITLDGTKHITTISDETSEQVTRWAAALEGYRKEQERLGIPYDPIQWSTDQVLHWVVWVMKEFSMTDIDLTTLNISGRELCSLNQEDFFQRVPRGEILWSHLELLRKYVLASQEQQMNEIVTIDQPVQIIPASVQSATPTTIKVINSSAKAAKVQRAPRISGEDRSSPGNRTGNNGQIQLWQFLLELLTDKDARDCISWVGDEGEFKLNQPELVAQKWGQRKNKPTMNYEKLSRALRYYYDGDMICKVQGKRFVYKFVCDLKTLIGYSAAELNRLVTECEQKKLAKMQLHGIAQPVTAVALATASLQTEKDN
Conditions: protein: recombinant; tags: N-terminal GST; dsDNA, one strand shown. An outline of the steps:
as §1

Experiment [4] deals with T4, ERG (Homo sapiens, UniProt P11308 1-479).
T4 sequence: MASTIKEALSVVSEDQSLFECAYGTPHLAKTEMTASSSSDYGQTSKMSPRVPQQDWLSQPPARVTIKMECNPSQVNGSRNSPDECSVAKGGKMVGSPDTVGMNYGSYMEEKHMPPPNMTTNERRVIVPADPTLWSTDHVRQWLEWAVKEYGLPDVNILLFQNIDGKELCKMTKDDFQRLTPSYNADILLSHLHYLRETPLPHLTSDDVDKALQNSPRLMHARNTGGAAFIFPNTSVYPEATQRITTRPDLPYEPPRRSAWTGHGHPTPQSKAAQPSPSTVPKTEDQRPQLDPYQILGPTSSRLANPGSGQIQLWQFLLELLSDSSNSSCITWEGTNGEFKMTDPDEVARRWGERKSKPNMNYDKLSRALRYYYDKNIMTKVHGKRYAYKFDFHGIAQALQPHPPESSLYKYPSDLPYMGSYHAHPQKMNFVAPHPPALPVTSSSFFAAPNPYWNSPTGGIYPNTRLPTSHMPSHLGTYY
Conditions: protein: recombinant; tags: N-terminal GST; dsDNA, one strand shown. A digest of the protocol:
as §1

In experiment [5] the target is ELF1 (Homo sapiens, UniProt P32519 1-619). Particulars: protein: recombinant; tags: N-terminal GST; dsDNA, one strand shown. An outline of the steps:
as §1

In experiment [6] the target is T5, EHF (Homo sapiens, UniProt Q9NZC4 1-300).
T5 sequence: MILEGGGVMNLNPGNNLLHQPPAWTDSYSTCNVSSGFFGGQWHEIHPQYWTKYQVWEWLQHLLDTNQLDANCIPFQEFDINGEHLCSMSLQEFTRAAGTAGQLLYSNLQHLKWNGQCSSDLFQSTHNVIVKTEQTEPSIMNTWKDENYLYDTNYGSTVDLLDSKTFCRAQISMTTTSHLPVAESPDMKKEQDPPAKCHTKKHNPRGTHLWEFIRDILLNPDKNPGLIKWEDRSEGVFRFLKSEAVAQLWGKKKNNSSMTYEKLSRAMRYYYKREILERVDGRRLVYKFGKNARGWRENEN
Particulars: protein: recombinant; tags: N-terminal GST; dsDNA, one strand shown. An outline of the steps: as §1

Experiment [7] concerns the target SPI1 (Homo sapiens, UniProt P17947 1-270). Conditions: protein: recombinant; tags: N-terminal GST; dsDNA, one strand shown. An outline of the steps:
as §1

The target of experiment [8] is SPIB (Homo sapiens, UniProt Q01892 1-262). Particulars: protein: recombinant; tags: N-terminal GST; dsDNA, one strand shown. An outline of the steps:
as §1

In experiment [9] the target is T6, ELK3 (Homo sapiens, UniProt P41970 1-407).
T6 sequence: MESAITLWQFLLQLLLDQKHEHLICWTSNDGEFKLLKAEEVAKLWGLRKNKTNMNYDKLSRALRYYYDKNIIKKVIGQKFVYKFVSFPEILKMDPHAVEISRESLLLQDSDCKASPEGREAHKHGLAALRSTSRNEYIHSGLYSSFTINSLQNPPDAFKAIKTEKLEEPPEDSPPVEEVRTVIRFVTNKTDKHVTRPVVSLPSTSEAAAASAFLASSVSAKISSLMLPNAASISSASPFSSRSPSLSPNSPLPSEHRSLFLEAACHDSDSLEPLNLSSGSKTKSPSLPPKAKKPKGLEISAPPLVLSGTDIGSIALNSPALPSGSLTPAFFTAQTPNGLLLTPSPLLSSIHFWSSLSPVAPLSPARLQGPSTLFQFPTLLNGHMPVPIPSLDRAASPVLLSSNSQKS
Conditions: protein: recombinant; tags: N-terminal GST; dsDNA, one strand shown. An outline of the steps:
as §1

Experiment [10] addresses T7, FEV (Homo sapiens, UniProt Q99581 1-238).
T7 sequence: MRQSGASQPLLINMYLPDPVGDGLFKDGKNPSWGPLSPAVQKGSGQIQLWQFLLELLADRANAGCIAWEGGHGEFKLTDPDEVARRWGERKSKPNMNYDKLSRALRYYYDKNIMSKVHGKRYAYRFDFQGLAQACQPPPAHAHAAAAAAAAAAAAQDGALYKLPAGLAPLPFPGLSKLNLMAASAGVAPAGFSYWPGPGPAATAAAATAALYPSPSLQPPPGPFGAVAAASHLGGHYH
Particulars: protein: recombinant; tags: N-terminal GST; dsDNA, one strand shown. A digest of the protocol:
as §1

The target of experiment [11] is ETV5 (Homo sapiens, UniProt P41161 1-510). Particulars: protein: recombinant; tags: N-terminal GST; dsDNA, one strand shown. An outline of the steps: as §1
For experiment [12], the target named is HSF1 (Homo sapiens, UniProt Q00613 1-529). Conditions: protein: recombinant; tags: N-terminal GST; chain copies: 3; dsDNA, one strand shown. A digest of the protocol:
as §1

The target in experiment [13] is T8, SPIC (Homo sapiens, UniProt Q8N5J4 1-248).
T8 sequence: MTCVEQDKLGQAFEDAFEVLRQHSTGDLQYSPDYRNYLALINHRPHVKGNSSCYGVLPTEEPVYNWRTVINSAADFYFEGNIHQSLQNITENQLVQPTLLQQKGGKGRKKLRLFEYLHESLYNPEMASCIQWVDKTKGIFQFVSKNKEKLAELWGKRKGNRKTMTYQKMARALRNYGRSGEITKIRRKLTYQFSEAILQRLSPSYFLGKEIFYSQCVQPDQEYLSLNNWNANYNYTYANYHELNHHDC
Particulars: protein: recombinant; tags: N-terminal GST; dsDNA, one strand shown. A digest of the protocol: as §1

In experiment [14] the target is ELF4 (Homo sapiens, UniProt Q99607 1-663). Conditions: protein: recombinant; tags: N-terminal GST; dsDNA, one strand shown. An outline of the steps: as §1
For experiment [15], the target named is T9, ELK4 (Homo sapiens, UniProt P28324-2 1-405).
T9 sequence: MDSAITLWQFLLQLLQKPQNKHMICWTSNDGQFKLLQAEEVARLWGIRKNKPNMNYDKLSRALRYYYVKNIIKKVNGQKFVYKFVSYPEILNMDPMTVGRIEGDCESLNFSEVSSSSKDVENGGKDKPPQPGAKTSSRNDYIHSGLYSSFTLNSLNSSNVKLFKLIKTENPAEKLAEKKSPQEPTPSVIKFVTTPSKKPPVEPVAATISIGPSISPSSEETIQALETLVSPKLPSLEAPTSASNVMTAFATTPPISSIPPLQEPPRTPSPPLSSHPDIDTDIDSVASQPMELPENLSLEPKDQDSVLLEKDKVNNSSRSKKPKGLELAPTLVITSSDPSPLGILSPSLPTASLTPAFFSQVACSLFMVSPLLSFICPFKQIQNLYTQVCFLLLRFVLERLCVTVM
Particulars: protein: recombinant; tags: N-terminal GST; dsDNA, one strand shown. An outline of the steps: as §1

Experiment [16] concerns the target T10, ETV2 (Homo sapiens, UniProt O00321 1-342).
T10 sequence: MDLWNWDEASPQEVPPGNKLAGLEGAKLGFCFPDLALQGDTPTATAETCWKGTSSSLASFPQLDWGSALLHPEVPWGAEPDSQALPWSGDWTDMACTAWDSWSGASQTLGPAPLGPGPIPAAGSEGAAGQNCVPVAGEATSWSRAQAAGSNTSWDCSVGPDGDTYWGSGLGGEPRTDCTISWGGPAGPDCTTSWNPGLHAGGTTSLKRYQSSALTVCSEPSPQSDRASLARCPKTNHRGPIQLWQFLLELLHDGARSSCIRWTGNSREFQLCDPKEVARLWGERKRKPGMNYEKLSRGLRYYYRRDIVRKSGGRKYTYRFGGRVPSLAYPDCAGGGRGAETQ
Conditions: protein: recombinant; tags: N-terminal GST; dsDNA, one strand shown. An outline of the steps: as §1

In experiment [17] the target is T11, ELF3 (Homo sapiens, UniProt P78545 1-371).
T11 sequence: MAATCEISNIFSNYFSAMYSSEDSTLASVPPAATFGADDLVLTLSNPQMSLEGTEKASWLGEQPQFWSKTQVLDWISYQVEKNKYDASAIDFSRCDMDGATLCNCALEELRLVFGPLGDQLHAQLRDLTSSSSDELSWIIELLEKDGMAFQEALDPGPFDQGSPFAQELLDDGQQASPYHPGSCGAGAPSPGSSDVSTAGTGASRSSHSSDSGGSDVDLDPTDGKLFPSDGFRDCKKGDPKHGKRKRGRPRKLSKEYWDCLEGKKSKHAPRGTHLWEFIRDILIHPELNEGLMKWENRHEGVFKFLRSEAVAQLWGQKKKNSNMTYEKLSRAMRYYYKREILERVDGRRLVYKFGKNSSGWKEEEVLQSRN
Conditions: protein: recombinant; tags: N-terminal GST; dsDNA, one strand shown. An outline of the steps: as §1

Experiment [18] addresses CRX (Homo sapiens, UniProt O43186 1-299). Particulars: protein: recombinant; tags: N-terminal GST; dsDNA, one strand shown. An outline of the steps:
as §1

In experiment [19] the target is ETV1 (Homo sapiens, UniProt P50549 1-477). Particulars: protein: recombinant; tags: N-terminal GST; dsDNA, one strand shown. An outline of the steps: as §1
Sequence of ETV1 (P50549 whole entry): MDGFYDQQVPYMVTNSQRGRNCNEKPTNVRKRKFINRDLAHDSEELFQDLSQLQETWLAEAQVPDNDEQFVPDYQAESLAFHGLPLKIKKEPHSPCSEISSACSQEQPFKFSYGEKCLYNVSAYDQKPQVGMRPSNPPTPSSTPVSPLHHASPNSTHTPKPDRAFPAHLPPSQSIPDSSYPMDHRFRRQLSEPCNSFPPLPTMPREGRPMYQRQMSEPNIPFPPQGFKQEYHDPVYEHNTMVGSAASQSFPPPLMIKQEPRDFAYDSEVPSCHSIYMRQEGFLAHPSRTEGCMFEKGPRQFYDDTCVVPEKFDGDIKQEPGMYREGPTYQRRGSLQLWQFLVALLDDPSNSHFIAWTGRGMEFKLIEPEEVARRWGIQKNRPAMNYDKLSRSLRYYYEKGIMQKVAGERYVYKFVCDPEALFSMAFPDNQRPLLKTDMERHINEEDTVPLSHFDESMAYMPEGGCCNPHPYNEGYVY

Sequence of HSF1 (Q00613 whole entry): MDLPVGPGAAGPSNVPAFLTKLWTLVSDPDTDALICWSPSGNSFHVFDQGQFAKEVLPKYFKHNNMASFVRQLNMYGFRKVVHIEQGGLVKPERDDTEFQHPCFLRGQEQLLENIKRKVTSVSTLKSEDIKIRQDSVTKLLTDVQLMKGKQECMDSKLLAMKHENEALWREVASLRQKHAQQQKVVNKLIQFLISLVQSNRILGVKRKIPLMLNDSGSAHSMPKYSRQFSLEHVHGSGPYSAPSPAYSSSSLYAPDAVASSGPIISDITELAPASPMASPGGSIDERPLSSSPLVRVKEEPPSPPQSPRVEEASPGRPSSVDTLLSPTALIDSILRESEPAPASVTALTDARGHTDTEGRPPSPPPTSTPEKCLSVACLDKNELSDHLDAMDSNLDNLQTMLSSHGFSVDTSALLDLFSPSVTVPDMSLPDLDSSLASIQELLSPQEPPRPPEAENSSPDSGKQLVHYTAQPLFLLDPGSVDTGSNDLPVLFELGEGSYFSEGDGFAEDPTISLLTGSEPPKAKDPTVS
Sequence of SPIB (Q01892 whole entry): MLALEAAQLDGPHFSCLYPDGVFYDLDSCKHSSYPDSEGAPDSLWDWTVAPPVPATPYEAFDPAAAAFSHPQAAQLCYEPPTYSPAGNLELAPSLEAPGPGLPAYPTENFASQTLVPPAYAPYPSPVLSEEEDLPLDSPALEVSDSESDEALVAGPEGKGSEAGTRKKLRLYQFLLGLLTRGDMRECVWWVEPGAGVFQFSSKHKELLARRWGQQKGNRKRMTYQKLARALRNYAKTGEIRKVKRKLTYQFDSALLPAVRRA
Sequence of ETV5 (P41161 whole entry): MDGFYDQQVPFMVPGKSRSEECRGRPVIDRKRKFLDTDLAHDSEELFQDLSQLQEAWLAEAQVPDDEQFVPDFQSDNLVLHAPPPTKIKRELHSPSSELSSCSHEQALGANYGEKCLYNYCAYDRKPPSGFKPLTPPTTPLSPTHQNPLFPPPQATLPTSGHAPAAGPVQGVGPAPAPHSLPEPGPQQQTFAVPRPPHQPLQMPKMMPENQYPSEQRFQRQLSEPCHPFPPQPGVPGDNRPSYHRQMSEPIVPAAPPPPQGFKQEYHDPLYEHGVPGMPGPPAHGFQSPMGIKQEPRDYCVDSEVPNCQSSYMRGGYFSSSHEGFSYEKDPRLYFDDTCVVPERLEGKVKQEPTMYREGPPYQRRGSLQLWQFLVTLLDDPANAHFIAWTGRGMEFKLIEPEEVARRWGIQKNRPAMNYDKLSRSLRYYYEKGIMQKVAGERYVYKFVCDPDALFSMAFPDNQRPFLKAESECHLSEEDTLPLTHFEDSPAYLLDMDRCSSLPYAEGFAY
Sequence of CRX (O43186 whole entry): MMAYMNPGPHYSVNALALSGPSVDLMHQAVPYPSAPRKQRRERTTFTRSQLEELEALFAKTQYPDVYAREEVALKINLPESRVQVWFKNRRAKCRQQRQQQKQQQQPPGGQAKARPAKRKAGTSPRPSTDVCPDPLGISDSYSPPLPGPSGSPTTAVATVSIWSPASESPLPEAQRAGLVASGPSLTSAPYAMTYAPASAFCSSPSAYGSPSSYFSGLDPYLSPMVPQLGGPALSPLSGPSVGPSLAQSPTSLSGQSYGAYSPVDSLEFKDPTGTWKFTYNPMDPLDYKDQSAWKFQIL
Sequence of ELF4 (Q99607 whole entry): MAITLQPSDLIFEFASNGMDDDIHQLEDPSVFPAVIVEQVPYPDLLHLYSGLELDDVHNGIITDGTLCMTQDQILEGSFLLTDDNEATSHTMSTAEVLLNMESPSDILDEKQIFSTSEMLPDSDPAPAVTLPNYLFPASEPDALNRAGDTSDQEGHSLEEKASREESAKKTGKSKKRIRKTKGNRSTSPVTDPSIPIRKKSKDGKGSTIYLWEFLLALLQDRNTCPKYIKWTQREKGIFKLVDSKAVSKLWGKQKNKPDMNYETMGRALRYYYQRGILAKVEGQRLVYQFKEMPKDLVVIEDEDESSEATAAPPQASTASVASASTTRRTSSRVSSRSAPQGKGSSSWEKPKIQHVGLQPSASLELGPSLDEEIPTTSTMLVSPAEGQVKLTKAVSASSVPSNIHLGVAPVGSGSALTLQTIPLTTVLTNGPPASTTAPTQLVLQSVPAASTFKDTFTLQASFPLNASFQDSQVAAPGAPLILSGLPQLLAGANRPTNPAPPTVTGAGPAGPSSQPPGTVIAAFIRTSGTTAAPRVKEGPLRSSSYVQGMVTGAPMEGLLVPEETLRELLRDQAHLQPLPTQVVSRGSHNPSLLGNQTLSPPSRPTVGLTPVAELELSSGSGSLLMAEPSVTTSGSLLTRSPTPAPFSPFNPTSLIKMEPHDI
Sequence of ELF1 (P32519 whole entry): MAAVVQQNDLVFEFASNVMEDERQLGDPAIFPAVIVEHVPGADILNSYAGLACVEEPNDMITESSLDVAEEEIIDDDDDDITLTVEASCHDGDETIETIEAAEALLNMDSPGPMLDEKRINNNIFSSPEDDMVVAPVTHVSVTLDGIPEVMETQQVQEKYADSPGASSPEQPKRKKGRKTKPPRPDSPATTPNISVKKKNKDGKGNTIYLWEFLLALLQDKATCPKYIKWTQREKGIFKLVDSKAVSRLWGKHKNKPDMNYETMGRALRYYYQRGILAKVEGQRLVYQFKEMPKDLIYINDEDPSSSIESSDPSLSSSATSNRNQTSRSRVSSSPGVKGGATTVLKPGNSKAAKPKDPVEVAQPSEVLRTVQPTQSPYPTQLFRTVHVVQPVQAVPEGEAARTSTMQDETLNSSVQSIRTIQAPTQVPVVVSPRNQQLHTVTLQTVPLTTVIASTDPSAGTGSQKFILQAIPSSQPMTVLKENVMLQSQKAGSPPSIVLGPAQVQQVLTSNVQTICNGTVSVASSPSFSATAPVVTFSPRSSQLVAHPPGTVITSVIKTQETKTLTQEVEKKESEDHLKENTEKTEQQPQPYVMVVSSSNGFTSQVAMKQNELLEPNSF

For the sequence TCTATA, the binding signal is 1.09 fold enrichment (6-mer frequency, TF over GST control) in [1]; 1.13 fold enrichment (6-mer frequency, TF over GST control) in experiment [2]; 1.11 fold enrichment (6-mer frequency, TF over GST control) in experiment [3]; 1.02 fold enrichment (6-mer frequency, TF over GST control) in [4]; 1.26 fold enrichment (6-mer frequency, TF over GST control) in experiment [5]; 1.07 fold enrichment (6-mer frequency, TF over GST control) in experiment [6]. The binding signal in experiment [7] is 1.07 fold enrichment (6-mer frequency, TF over GST control); in [8] it was 1.15 fold enrichment (6-mer frequency, TF over GST control); in experiment [9], 1.17 fold enrichment (6-mer frequency, TF over GST control); in experiment [10], 1.15 fold enrichment (6-mer frequency, TF over GST control); in experiment [11], 1.17 fold enrichment (6-mer frequency, TF over GST control); in [12] it was 1.4 fold enrichment (6-mer frequency, TF over GST control). Further, the binding signal in [13] was 1.26 fold enrichment (6-mer frequency, TF over GST control); in experiment [14] it was 1.23 fold enrichment (6-mer frequency, TF over GST control); in experiment [15] it was 1.24 fold enrichment (6-mer frequency, TF over GST control); in experiment [16], 1.03 fold enrichment (6-mer frequency, TF over GST control); in experiment [17] it was 1.08 fold enrichment (6-mer frequency, TF over GST control); in [18], 1.36 fold enrichment (6-mer frequency, TF over GST control). For the same sequence, the binding signal in experiment [19] was 1.08 fold enrichment (6-mer frequency, TF over GST control).
